Only some compounds are listed: those with a hit (about 27% of all), similar ones and a draw of the others.
CYP2C19 inhib: blockers of cytochrome P450 2C19 activity – biochemical, luminescence, ADME assay, primary screen; P33261; CYP2C19 Supersomes, luciferin-H EGE luminescence, 30 min; inhibition, % at 5 µM; actives 21% (n = 96,000); AID 778, 2007;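 active = CYP2C19 inhibition above a set limit at 5 µM in the primary screen, cut at about 50% in these data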;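 also: plate controls were negative control wells for no effect and 2.5 mM tranylcypromine positive control for full effect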
Cav3 T inh: Cav3.2 calcium influx blockers – cell-based, Fluo-4 calcium fluorescence, FDSS, MLSMR library, primary screen. Voltage-dependent T-type calcium channel subunit alpha-1H (Homo sapiens), O95180. Cav3.2-expressing cells; active compounds read low. B-score at 10 µM. actives 4% (n = 100,000). AID 449739, 2010;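 active = single-dose well whose peak fluorescence ratio is a statistical outlier from its plate by either plate-standardised score or position-corrected B-score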
CYP2C9 activ: human CYP2C9 activators, primary screen, biochemical, luminescence. actives 1.4% (n = 96,000). activation factor at 5 µM. Cytochrome P450 2C9 (Homo sapiens), P11712. recombinant CYP2C9, luciferin-H conversion; active compounds read high; factor 1 = untreated enzyme, 0 = blocked;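 active = activation factor of 2 or more for CYP2C9 at a 5 µM dose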;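 also: 0 = sulfaphenazole-blocked wells and 1 = vehicle-only wells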
Target sequence (P11712 whole entry, looked up): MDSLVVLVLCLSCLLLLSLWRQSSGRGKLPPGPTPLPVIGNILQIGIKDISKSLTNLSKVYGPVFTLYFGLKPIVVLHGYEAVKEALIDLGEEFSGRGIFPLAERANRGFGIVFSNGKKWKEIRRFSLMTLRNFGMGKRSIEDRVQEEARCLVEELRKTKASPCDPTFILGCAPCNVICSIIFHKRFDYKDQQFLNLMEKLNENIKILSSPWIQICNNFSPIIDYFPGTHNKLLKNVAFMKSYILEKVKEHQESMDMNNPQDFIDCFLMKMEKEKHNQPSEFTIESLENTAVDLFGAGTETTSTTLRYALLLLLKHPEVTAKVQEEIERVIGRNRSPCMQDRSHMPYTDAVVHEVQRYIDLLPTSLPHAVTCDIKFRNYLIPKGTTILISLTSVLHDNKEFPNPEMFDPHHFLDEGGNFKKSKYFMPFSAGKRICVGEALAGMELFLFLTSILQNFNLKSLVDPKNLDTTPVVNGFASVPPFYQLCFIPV
CYP2C9 inhib: blockers of cytochrome P450 2C9 activity – biochemical, luminescence, ADME assay, primary screen. P11712. CYP2C9 Supersomes, luciferin-H conversion. inhibition, % at 5 µM. actives 20% (n = 96,000). AID 777, 2007;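 active = blocking of liver enzyme CYP2C9 beyond about 50% at 5 µM, limit read from the data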
CYP2C19 activ: human CYP2C19 activators, primary screen, biochemical, luminescence | Cytochrome P450 2C19 (Homo sapiens), P33261 | recombinant CYP2C19, luciferin-H EGE luminescence; active compounds read high; 0 = fully inhibited enzyme, 1 = untreated enzyme | activation factor at 5 µM | 96,000 tested, under 10 active;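 active = activation factor of at least 2 at 5 µM in the primary screen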;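 also: 0 = wells with 2.5 mM tranylcypromine and 1 = vehicle-only wells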
Active calls of the source: *; nt = no result shown.

SMILES | CYP2C19 inhib | Cav3 T inh | CYP2C9 activ | CYP2C9 inhib | CYP2C19 activ
O=[n+]1c2c(n([O-])c3cc(F)c(N4CCCC4)cc31)CCCC2 | 7.0 | -7.27* | 0.9 | 14.0 | 0.9
Cc1snc(SCC(=O)N/N=C(\N)COc2ccc(F)cc2)c1C#N | -22.5 | 0.0231 | 1.1 | -6.8 | 1.2
COc1nc(-c2ccccc2)cc(-c2ccc(OC)c(OC)c2)n1 | 75.8* | -2.4 | 0.2 | 79.8* | 0.2
Cc1ccc(-c2nc3cnccn3c2Nc2ccc3c(c2)OCO3)cc1 | 78.1* | -1.25 | 0.1 | 86.2* | 0.2
COc1ccc(OC)c(N(CC(=O)NCc2cccnc2)S(C)(=O)=O)c1 | 70.8* | 0.176 | 0.9 | 12.3 | 0.3
COc1ccc(CCCC(=O)NC2CCCCC2C)c(C)c1 (stereo not given) | 28.4 | -0.358 | 1.4 | -35.8 | 0.7
CNc1ccc(C(O)(C(F)(F)F)C(F)(F)F)cc1C(O)(C(F)(F)F)C(F)(F)F | 74.6* | -7.08* | 0.5 | 52.9* | 0.3
COCCN(C(=O)COc1ccc(Cl)cc1)c1nnc(-c2cccnc2)s1 | nt | -0.413 | nt | nt | nt
CC(NC(=O)COC(=O)Cc1ccsc1)C1CC2CCC1C2 (stereo not given) | 91.9* | nt | 0.6 | 36.2 | 0.1
COc1ccc(CC(=O)OCC(=O)NC(=O)NC23CC4CC(CC(C4)C2)C3)cc1 | 31.8 | -8.02* | 0.3 | 65.8* | 0.7
COc1ccc(NC2(c3ccc(Cl)cc3)C(=O)c3ccccc3C2=O)cc1 | nt | -2.55 | nt | nt | nt
O=C(NNC(=O)c1cc(O)c(O)c(O)c1)NC1CCCCC1 | 11.5 | 0.462 | 1.1 | -7.7 | 0.9
Cc1cccc2cc(CN(C(=O)c3cnccn3)C3CCCCC3)c(Cl)nc12 | 33.7 | -2.47 | 0.7 | 34.2 | 0.7
CC(C)(C)OC(=O)NCCc1nnc(SCc2c(Cl)cccc2Cl)o1 | 91.6* | -3.77 | 0.3 | 72.4* | 0.1
COC(=O)c1cccc(S(=O)(=O)N2CCOCC2)c1 | 4.1 | -0.21 | 0.9 | 6.6 | 1
Cn1c(Cl)c(/C=N/OC(=O)c2ccc(Cl)cc2)c2ccccc21 | -9.6 | -0.178 | 2.1* | -105.4 | 1.1
CCOC(=O)N1CCN(c2ncnc3c2[nH]c2ccc(OC)cc23)CC1 | 56.0* | 1.56 | 0.6 | 38.7 | 0.4
COc1ccc(NC(=O)c2ccc(Br)o2)c([N+](=O)[O-])c1 | 5.2 | 0.851 | 1.1 | -6.0 | 0.9
COC(=O)c1ccccc1OCC(=O)N1CCN(c2ccc(OC)cc2)CC1 | 19.3 | 0.745 | 0.9 | 12.3 | 0.8
COc1cc(NC(=O)CN(c2cc(C)cc(C)c2)S(=O)(=O)c2c(C)noc2C)cc(OC)c1 | 40.9 | -2.62 | 0.7 | 27.0 | 0.6
Cc1ccc(S(=O)(=O)c2c(C)nn(C(C)(C)C)c2OC(=O)C2CCCC2)cc1 | 36.9 | -3.01 | 0.4 | 61.1* | 0.6
COc1ccc(C(=N/O)/C(=N/O)c2ccc(OC)cc2)cc1 | 59.6* | -3.96 | 0.7 | 26.7 | 0.4
Cc1ccc(CNc2oc(-c3ccco3)nc2S(=O)(=O)c2ccccc2)cc1 | nt | -4.73* | nt | nt | nt
O=C(NNC(=O)c1cc(-c2ccc(Cl)c(Cl)c2)nc2ccccc12)Nc1ccccc1 | 17.9 | nt | 0.7 | 33.2 | 0.8
Cc1nc(C(=O)NCCC(C)C)sc1C1(C)CC(c2ccccc2)=NO1 (stereo not given) | nt | -2.74 | nt | nt | nt
SMILES | CYP2C19 inhib | Cav3 T inh | CYP2C9 activ | CYP2C9 inhib | CYP2C19 activ
Cc1ccc2c(c1)nnn2C1CCN(S(=O)(=O)c2ccc(C(=O)N(C)C)cc2)CC1 | nt | 0.641 | nt | nt | nt
Cc1ccc(S(=O)(=O)C2(C(=O)NCc3ccc4c(c3)OCO4)CC2)cc1 | 68.8* | 0.789 | 0.4 | 63.5* | 0.3
CC(=O)Nc1cccc(C(=O)Nc2ccccc2C(=O)O)c1 | -16.7 | -0.775 | 0.5 | 48.8 | 1.2
Cc1ccc(S(=O)(=O)c2nc(-c3ccccc3)oc2NCc2cccnc2)cc1 | 77.3* | -5.27* | 0.3 | 72.9* | 0.2
CCOC(=O)CC(N)c1ccc(OC)cc1 (stereo not given) | 6.1 | -0.11 | 1 | -1.1 | 0.9
O=C(CCC1CCCCC1)Nc1ccccc1O | 93.2* | -0.81 | 0.4 | 63.7* | 0.1
C=CCOn1c(C)c(C(C)=O)c2c3no[n+]([O-])c3ccc21 | nt | -0.655 | nt | nt | nt
CCN1CCN(CC(=O)Nc2cccc(C)c2)C(=O)C1=O | nt | -0.763 | nt | nt | nt
COc1ccc(NC(=O)c2cc(Cl)ccc2NC(=O)c2ccco2)c(OC)c1 | 72.8* | -1.95 | 0.1 | 94.1* | 0.3
Cc1ccc(SC(c2ccccc2)C(Cn2cncn2)C(=O)c2ccccc2)cc1 (stereo not given) | 99.1* | 0.336 | 0 | 100.3* | 0
CC1=CC(C)(C)Nc2ccc(OC(=O)CN3C(=O)CCC3=O)cc21 | -5.5 | 0.0198 | 1.1 | -10.7 | 1.1
O=C1N[C@@H](Cc2ccccc2)C(=O)N2[C@@H]1C[C@@]1(Br)c3ccccc3N(S(=O)(=O)c3ccccc3)[C@@H]21 | nt | -1.32 | nt | nt | nt
Cc1cc(Nc2ccccc2)n(C(=O)c2ccc(Cl)cc2)n1 | nt | -0.28 | nt | nt | nt
CCn1c(=O)n(CC(=O)NCc2ccccc2OC)c(=O)c2ccccc21 | 53.8* | 0.00498 | 1.4 | -44.5 | 0.5
CC(C)SC1=NC(C)(C)C=C(/C=C/c2ccc(Cl)cc2Cl)N1 | 69.1* | 0.465 | 0.4 | 62.5* | 0.3
CCNC(=O)CSc1ncnc2sccc12 | 14.3 | nt | 0.9 | 5.5 | 0.9
Cn1c(NCC(O)c2ccccc2)nc2c1c(=O)n(Cc1ccc(Cl)cc1)c(=O)n2C (stereo not given) | 23.9 | -2.84 | 0.5 | 53.4* | 0.8
O=C(CSc1ncnc2c1oc1ccccc12)Nc1ccc2c(c1)OCCO2 | nt | -1.31 | nt | nt | nt
O=S(=O)(c1ccc(-c2nnc(SCc3ccccc3)o2)cc1)N1CCCC1 | 13.1 | -0.189 | 0.7 | 32.9 | 0.9
Cc1ccc(CN(Cc2cccnc2)C(=O)CN2C(=O)COc3ccccc32)o1 | 95.1* | 0.833 | 0.3 | 67.3* | 0
COC(=O)CNC(=O)c1ccccc1C | -3.5 | 0.104 | 1 | -3.7 | 1
CN(C(=O)COc1ccc(Cl)cc1Cl)c1nnc(C23CC4CC(CC(C4)C2)C3)s1 | nt | -2.69 | nt | nt | nt
O=C(O)C1CCCN1S(=O)(=O)c1ccc2[nH]c(=O)c(=O)[nH]c2c1 (stereo not given) | -8.8 | -0.404 | 1.1 | -10.7 | 1.1
CC(=O)Nc1ccc(S(=O)(=O)N2CCC(NC(=O)c3ccco3)CC2)cc1 | 9.1 | -0.899 | 0.7 | 26.0 | 0.9
CCc1nnc(NC(=O)NC(C)(C)C)s1 | -0.2 | 0.549 | 0.9 | 12.2 | 1
O=C(CN1CCC(n2nnc3cc(F)ccc32)CC1)NCCc1nc2ccccc2[nH]1 | -4.9 | 0.991 | 1 | -2.6 | 1
O=C(CSc1ncnc2c1oc1ccccc12)Nc1ccccc1C(F)(F)F | 44.1 | 1.47 | 0.2 | 84.8* | 0.6
COc1ccc(-c2nc(C#N)c(N3CCN(c4cccc(Cl)c4)CC3)o2)cc1OC | 32.2 | 0.0735 | 0.8 | 15.5 | 0.7
